In PubChem BioAssay:
Results filed as inconclusive are left out. Calls of active or inactive are those of the source.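 Rule for the calls, unless noted: active = RAM network inhibition above 8.4% in each of two replicates, 3 SD over the compound average; inconclusive = above 8.4% inhibition in only one replicate; inactive = 8.4% inhibition or less in each replicate.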

Assays:
[1] = SK-BR-3 cell growth inhibitors, pilot screen, 24 h, human (AID 572;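 active = viability at or below 10% of carrier control in both of two separate runs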;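 note: compound exposure lasted between 18 and 24 h rather than exactly 24 h; 100% = carrier-treated control wells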); conditions: SK-BR-3 viability, CellTiter-Glo luminescence, at 10 µM, stronger effect = lower value
[2] = HUVEC growth inhibition – cell-based, human, primary screen (AID 575;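 active = viability at or below 30% in both replicate assays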;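 note: 100% = median of untreated cell wells with 0.1% DMSO on each plate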); conditions: HUVEC proliferation, CellTiter-Glo luminescence, 72 h; at 10 µM; stronger effect = lower value
[3] = growth inhibitors of H69AR lung tumor, primary screen, human, duplicate replicates (AID 580;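 active = viability at or under a set limit in both replicates, limit being median viability minus 3 SD, cut at about 48% in these data, passing the limit was not always enough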;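 note: 100% = mean luminescence of untreated wells and 0% = no signal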); conditions: H69AR lung tumor cells viability, ATP luminescence, 72 h; at 10 µM; stronger effect = lower value
[4] = reversal of MRP1-mediated doxorubicin resistance, pilot screen, H69AR cells, doxorubicin co-treatment (AID 601;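 active = viability loss from added drug above about 55%, and viability with drug at most 40%, in both replicates, limit read from the data, passing the limit was not always enough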); conditions: CellTiter-Glo, 72 h, at 10 µM; for differential viability (reversal): stronger effect = higher value
[5] = 384-well plate pilot, post-Golgi transport modulator project, inhibition of yeast transport mutant growth (AID 636; in the data active = inhibition above about 31%); conditions: absorbance 615 nm, about 18 h, stronger effect = higher value
[6] = growth suppression of yeast trafficking mutant, preliminary HTS, modulators of trafficking downstream of Golgi apparatus project, 1536-format plate, OD 615 nm (AID 637; in the data active = inhibition above about 30%); conditions: yeast transport mutant growth, absorbance 615 nm, 18 h; stronger effect = higher value
[7] = OD615 S. cerevisiae growth inhibition, permissive medium, pilot counter-assay, permissive growth control for S. cerevisiae lifespan shortening project (AID 705;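 active = growth inhibition above 25% in both replicates, a cutoff set 3 SD above the mean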); conditions: OD615, 24 h, at 10 µM, stronger effect = higher value
[8] = Restrictive medium S. cerevisiae growth inhibition, OD615, pilot screen of yeast lifespan reduction project, restrictive growth control (AID 706;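 active = growth inhibition above a set limit, 3 SD over mean compound inhibition, in both replicates, cut at about 43% in these data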;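 note: modified DeaD lifespan yeast strain shifted to restrictive glucose medium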); conditions: OD615, 48 h, at 10 µM, stronger effect = higher value
[9] = viability gain of MRP-1-high H69AR cells under doxorubicin, pilot screen, MRP-1 activator project, CellTiter-Glo, duplicate (AID 807;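 active = viability increase at or above a cutoff of the median across tested compounds plus 3 SD, cut at about 8.5% in these data, passing the limit was not always enough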;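 note: compound pretreatment 18-22 h then 72 h combined with doxorubicin; 0% = doxorubicin alone and 100% = vehicle without doxorubicin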); conditions: H69AR viability with doxorubicin, CellTiter-Glo luminescence; at 10 µM; stronger effect = higher value
[10] = growth suppression of beta-catenin knockout HCT116, pilot screen, human colon tumor cells (AID 823;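 active = cell viability at or below a set limit in both duplicate runs, the limit being the all-compound median minus 4 SD, cut at about 23% in these data, passing the limit was not always enough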;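 note: 0% = wells killed by 20 µM Hyamine and 100% = untreated DMSO cell wells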); conditions: CellTiter-Glo, 60 h, at 10 µM, stronger effect = lower value
[11] = growth suppression of PTEN-deleted HCT116, pilot screen, cell-based, HCT116 clonal line, CellTiter-Glo (AID 824;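 active = viability at or below 27.92% in each of two runs, the all-compound median minus 4 SD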;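 note: 0% = 20 µM Hyamine control and 100% = vehicle cell control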); conditions: 60 h, at 10 µM, stronger effect = lower value
[12] = inhibitors of the yeast RAM network, pilot screen, dse1pr::URA3 reporter, 5-FOA selection (AID 869;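 active = inhibition over a set limit, the all-compound mean plus 3 SD, in both replicate runs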;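 note: 0% = DMSO wells with no growth and 100% = 10 µM 1-NA-PP1 with full growth; RAM network block rescues cells from 5-FOA so hits raise OD615 growth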); conditions: S. cerevisiae dse1pr::URA3 5-FOA growth, OD615, 2 d; at 10 µM; stronger effect = higher value; strain carries analog-sensitive mutant Cbk1 kinase
[13] = RAM signaling pathway blockade in yeast – S. cerevisiae, Pdr1DBD-CYC8 efflux-inhibited sensitized strain, primary screen (AID 1298);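 note: 0% = DMSO untreated cells without growth and 100% = 10 µM 1-NA-PP1 full growth; higher means more yeast growth rescued from 5-FOA killing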; conditions: S. cerevisiae cbk1-as DSE1-URA3 strain, 5-FOA growth OD615, 2 d; at 50 µM; stronger effect = higher value
[14] = H69AR cells + 2 uM doxorubicin, measured here: viability with 2 uM doxorubicin, stronger effect = lower value
[15] = H69AR cells, compound alone cytotoxicity

With `Cc1onc(-c2ccccc2)c1C(=O)NCc1cccnc1` the viability [1] was 102% (inactive), the viability [2] was 100% (inactive) and the viability [3] was 99.4% (inactive). The differential viability (reversal) ([4]; H69AR cells + 2 uM doxorubicin) was 9.66% (inactive), the viability [4, 14] was 89.7% and the viability [4, 15] was 99.4%. For the same compound, the inhibition [5] was -3.33% (inactive), the inhibition [6] was 3.09% (inactive) and the growth inhibition [7] was -14% (inactive). The growth inhibition [8] was -11.6% (inactive), the viability increase [9] was -1.32% (inactive) and the viability [10] was 98.2% (inactive). For the same compound, the viability [11] was 95.8% (inactive), the inhibition [12] was 2.08% (inactive) and the RAM network inhibition [13] was 1.71% (inactive).

For `Cn1c(C(=O)Nc2ccc3c(c2)OCO3)cc2c(=O)n(C)c3ccccc3c21`, the viability [1] was 73% (inactive), the viability [2] was 72.6% (inactive) and the viability [3] was 34.2% (active). For the same compound, the differential viability (reversal) ([4]; H69AR cells + 2 uM doxorubicin) was 7.56% (inactive), the viability [4, 14] was 26.6% and the viability [4, 15] was 34.2%. The inhibition [5] was -2.18% (inactive), the inhibition [6] was 2% (inactive) and the growth inhibition [7] was -4.94% (inactive). The growth inhibition [8] was -3.57% (inactive), the viability increase [9] was -2.91% (inactive) and the viability [10] was 92.4% (inactive). The viability [11] was 91.5% (inactive), the inhibition [12] was 3.22% (inactive) and the RAM network inhibition [13] was 4.86% (inactive).

For `O=C(c1ccco1)c1nnn(Cc2ccccc2)c1-c1ccccc1`, the viability [1] was 107% (inactive), the viability [2] was 102% (inactive) and the viability [3] was 85.1% (inactive). For the same compound, the differential viability (reversal) ([4]; H69AR cells + 2 uM doxorubicin) was 3.42% (inactive), the viability [4, 14] was 81.7% and the viability [4, 15] was 85.1%. For the same compound, the inhibition [5] was -2.93% (inactive), the inhibition [6] was -4.73% (inactive) and the growth inhibition [7] was -6.81% (inactive). For the same compound, the growth inhibition [8] was -8.41% (inactive), the viability increase [9] was -2.38% (inactive) and the viability [10] was 93.5% (inactive). The viability [11] was 99.1% (inactive), the inhibition [12] was 2.21% (inactive) and the RAM network inhibition [13] was -0.25% (inactive).

For `O=C(Cn1c(=O)sc2ccccc21)NCCOc1ccccc1F`, the viability [1] was 102% (inactive), the viability [2] was 108% (inactive) and the viability [3] was 99.4% (inactive). For the same compound, the differential viability (reversal) ([4]; H69AR cells + 2 uM doxorubicin) was 13.6% (inactive), the viability [4, 14] was 85.8% and the viability [4, 15] was 99.4%. For the same compound, the inhibition [5] was -1.82% (inactive), the inhibition [6] was -6.23% (inactive) and the growth inhibition [7] was 7.09% (inactive). The growth inhibition [8] was 11.1% (inactive), the viability increase [9] was -0.76% (inactive) and the viability [10] was 108% (inactive). The viability [11] was 98.4% (inactive), the inhibition [12] was 1.38% (inactive) and the RAM network inhibition [13] was 10.5% (inactive).

In the case of `CC(C)C(CO)NC(=O)CC(=O)NC(CO)C(C)C` (stereo not given), the viability [1] is reported as 93% (inactive), the viability [2] is reported as 101% (inactive) and the viability [3] is reported as 103% (inactive). The differential viability (reversal) ([4]; H69AR cells + 2 uM doxorubicin) was 21.4% (inactive), the viability [4, 14] was 81.4% and the viability [4, 15] was 103%. The inhibition [5] was -4.8% (inactive), the inhibition [6] was -0.91% (inactive) and the growth inhibition [7] was -4.75% (inactive). The growth inhibition [8] was -1.44% (inactive), the viability increase [9] was -0.9% (inactive) and the viability [10] was 105% (inactive). The viability [11] was 97.3% (inactive), the inhibition [12] was 2.15% (inactive) and the RAM network inhibition [13] was 6.33% (inactive).

In the case of `O=C(CCn1[nH]c(=O)c2ccccc2c1=O)NCCO`, the viability [1] is reported as 78% (inactive), the viability [2] is reported as 118% (inactive) and the viability [3] is reported as 89.3% (inactive). The differential viability (reversal) ([4]; H69AR cells + 2 uM doxorubicin) was -2.56% (inactive), the viability [4, 14] was 91.9% and the viability [4, 15] was 89.3%. The inhibition [5] was -7.07% (inactive), the inhibition [6] was -7.27% (inactive) and the growth inhibition [7] was -16.2% (inactive). For the same compound, the growth inhibition [8] was -13.6% (inactive), the viability increase [9] was -0.03% (inactive) and the viability [10] was 102% (inactive). The viability [11] was 102% (inactive), the inhibition [12] was 0.26% (inactive) and the RAM network inhibition [13] was 0.2% (inactive).

In the case of `CC12CN3CCN(CC(C3)C1(O)CN1CCCCC1)C2` (stereo not given), the viability [1] is reported as 119% (inactive), the viability [2] is reported as 95.5% (inactive) and the viability [3] is reported as 92.5% (inactive). For the same compound, the differential viability (reversal) ([4]; H69AR cells + 2 uM doxorubicin) was 3.25% (inactive), the viability [4, 14] was 89.2% and the viability [4, 15] was 92.5%. For the same compound, the inhibition [5] was -8.13% (inactive), the inhibition [6] was -0.18% (inactive) and the growth inhibition [7] was -9.73% (inactive). The growth inhibition [8] was -6.28% (inactive), the viability increase [9] was -1.63% (inactive) and the viability [10] was 88.3% (inactive). The viability [11] was 85.1% (inactive), the inhibition [12] was 1.06% (inactive) and the RAM network inhibition [13] was 1.07% (inactive).

For `Cc1ccc(C)n1-c1ccc(N2CCOCC2)cc1`, the viability [1] was 104% (inactive), the viability [2] was 86.4% (inactive) and the viability [3] was 77.9% (inactive). The differential viability (reversal) ([4]; H69AR cells + 2 uM doxorubicin) was -15.4% (inactive), the viability [4, 14] was 93.4% and the viability [4, 15] was 77.9%. The inhibition [5] was -6.35% (inactive), the inhibition [6] was -3.33% (inactive) and the growth inhibition [7] was -10.4% (inactive). The growth inhibition [8] was -9.78% (inactive), the viability increase [9] was -7.18% (inactive) and the viability [10] was 8.5% (active). For the same compound, the viability [11] was 8.6% (active), the inhibition [12] was 3.15% (inactive) and the RAM network inhibition [13] was 7.34% (inactive).

In the case of `Clc1c(CSc2nc3ccccc3o2)nc2sccn12`, the viability [1] is reported as 116% (inactive), the viability [2] is reported as 82% (inactive) and the viability [3] is reported as 92.9% (inactive). The differential viability (reversal) ([4]; H69AR cells + 2 uM doxorubicin) was 13.2% (inactive), the viability [4, 14] was 79.8% and the viability [4, 15] was 92.9%. For the same compound, the inhibition [5] was -1.04% (inactive), the inhibition [6] was 2.95% (inactive) and the growth inhibition [7] was -13.5% (inactive). The growth inhibition [8] was -9.04% (inactive), the viability increase [9] was -6.43% (inactive) and the viability [10] was 77.3% (inactive). For the same compound, the viability [11] was 81% (inactive), the inhibition [12] was -0.115% (inactive) and the RAM network inhibition [13] was -0.26% (inactive).

With `O=C(Nc1nc2c(s1)CCCC2)C1COc2ccccc2O1` (stereo not given) the viability [1] was 103% (inactive), the viability [2] was 63.1% (inactive) and the viability [3] was 88.3% (inactive). For the same compound, the differential viability (reversal) ([4]; H69AR cells + 2 uM doxorubicin) was -10.7% (inactive), the viability [4, 14] was 99% and the viability [4, 15] was 88.3%. For the same compound, the inhibition [5] was -4.27% (inactive), the inhibition [6] was -5.25% (inactive) and the growth inhibition [7] was -5.28% (inactive). For the same compound, the growth inhibition [8] was -7.76% (inactive), the viability increase [9] was 0.74% (inactive) and the viability [10] was 90.3% (inactive). For the same compound, the viability [11] was 87% (inactive), the inhibition [12] was 0.75% (inactive) and the RAM network inhibition [13] was 0.16% (inactive).
